Each structure is given as a SMILES string. “And” between values parts separate entries of the source, which are not always exact repeats. Identical values can stand only once. Results filed as inconclusive are left out. The source made the active and inactive calls. Unless noted, the call rests on the fitted dose curve; in most records, active means well fitted curve in the direction sought with a large enough effect in the repeat runs; inconclusive means weak or mixed curves; inactive means no such curve, though single readings can be large; an effect the other way counts as inactive or inconclusive.

The source of these data is PubChem BioAssay (NCATS).

Test [1] in a line: Primary qHTS for small molecule stabilizers of the endoplasmic reticulum resident proteome: Secreted ER Calcium Modulated Protein (SERCaMP) assay (AID 1508630; active means well fitted curve in the direction sought with a large enough effect; an effect the other way counts as inactive or inconclusive; further: on the % scale 0 is the no-effect control and ±100 the full control effect). An outline of the steps: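 GLuc-SERCaMP-expressing SH-SY5Y cells, pretreated 16 h with compound, are challenged with thapsigargin to empty ER calcium stores; after 4 h, coelenterazine is added directly to the medium and luminescence is imaged.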
(In general: Quantitative high-throughput screening tests each substance at several concentrations.)

Test [2] can be described thus: A High-Content qHTS Against Drug Library for the Identification of Small Molecules that Inhibit DYT1 Early Onset Primary Dystonia-Associated Cell Pathology (AID 1645839; calls by dose curve). An outline of the steps: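 Readout: %pathology, the punctate EGFP-TorsinA distribution from imaging, as the primary channel and cell count as the toxicity counterscreen. HEK293 Flp-In cells expressing delE TorsinA were induced with tetracycline and treated with compound for 48 h.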

For test [3], the target named is Cytochrome P450 2D6 (Homo sapiens) (UniProt P10635). The test can be described thus: Cytochrome P450 family 2 subfamily D member 6 (CYP2D6) small molecule antagonists: luciferase biochemical (cell-free) qHTS assay (AID 1645840). Further: nearly all actives have a fitted effect of over 55% in size. Further: potency means the concentration at half of the fitted maximal effect. On activity change, negative = inhibition: on the % scale 0 is the no-effect control and ±100 the full control effect. In a few lines:
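P450-Glo luminescent screen: recombinant CYP2D6 enzyme–proluciferin substrate mix preincubated with compound 10 min at room temperature, then NADPH regeneration added for 1 h at room temperature. Detection reagent added for 20 min; luciferin light read as relative luminescence units.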

The target in test [4] is Cytochrome P450 2C9 (Homo sapiens) (UniProt P11712). Briefly: Cytochrome P450 family 2 subfamily C member 9 (CYP2C9) small molecule antagonists: luciferase biochemical (cell-free) qHTS assay (AID 1645842). Further: nearly all actives have a fitted effect of over 55% in size. Further: potency means the concentration at half of the fitted maximal effect. On activity change, negative = inhibition: on the % scale 0 is the no-effect control and ±100 the full control effect. An outline of the steps: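 Luminescence, after 20 min with luciferin detection reagent, reflected CYP2C9 turnover during a 1 h NADPH-driven reaction at 37C. Enzyme-substrate mix contained 0.4% bovine serum albumin and was preincubated with compound 10 min at room temperature.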

Test [5] in a line: Cytotoxicity counterscreen for inhibitors of SARS-CoV-2 cell entry (AID 1645845; calls by dose curve; further: nearly all actives have a fitted effect of over 50% in size; further: potency means the concentration at half of the fitted maximal effect). An outline of the steps:
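Expi293F/hACE2 cells seeded overnight; cpd pin-transferred in DMSO, 1 h preincubation, + media, 48 h 37 C 5% CO2; ATPLite 1step luminescence; normalized to cells and no cells.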

The nature of test [6]: Primary qHTS to identify inhibitors of SARS-CoV-2 cell entry (AID 1645846; calls by dose curve; further: nearly all actives have a fitted effect of over 45% in size; further: potency means the concentration at half of the fitted maximal effect). Particulars: activity change, negative = inhibition: at 57.1 µM (top of the series) unless noted. In a few lines: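 Entry measured by luciferase signal 48 h after adding SARS-CoV-2-S pseudotyped MLV particles to HEK293-ACE2 cells preincubated 1 h with compounds. Normalisation: bald particles and spike particles.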

The nature of test [7]: Confirmatory qHTS to identify inhibitors of SARS-CoV-2 cell entry (AID 1645844; calls by dose curve; further: nearly all actives have a fitted effect of over 45% in size; further: potency means the concentration at half of the fitted maximal effect). An outline of the steps:
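HEK293-ACE2 cells (Expi293F stably expressing human ACE2) were pretreated with compounds for 1 hr at 37C, then infected with MLV-based particles carrying Wuhan-Hu-1 spike (C-terminal 19-aa truncation). Luciferase luminescence read after 48 hr; normalized to spike PP (100%) and bald PP (0%).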

The nature of test [8]: VSVG counterscreen qHTS to identify inhibitors of SARS-CoV-2 cell entry (AID 1645847; calls by dose curve; further: nearly all actives have a fitted effect of over 65% in size; further: potency means the concentration at half of the fitted maximal effect; on activity change, negative = inhibition: on the % scale 0 is the no-effect control and ±100 the full control effect). In a few lines: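 Luminescence read after 48 h infection at 37 C with VSV-G-pseudotyped MLV particles, following 1 h compound exposure of Expi293F cells stably expressing human ACE2; scaled between bald particle and VSV-G particle wells.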
In general terms: The purpose of a counterscreen is to sort out artefacts and off-target activity.

Test [9] concerns the target Cytochrome P450 3A4 (Homo sapiens) (UniProt P08684). Briefly: Cytochrome P450 family 3 subfamily A member 4 (CYP3A4) small molecule antagonists: luciferase qHTS assay (AID 1645841). Further: nearly all actives have a fitted effect of over 45% in size. In a few lines:
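P450-Glo CYP3A4 enzyme with proluciferin substrate was preincubated with DMSO-dissolved compounds for 10 min at room temperature. NADPH regeneration solution started a 1 h reaction. Detection reagent stopped it, and luminescence was read after 20 min.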

Chain of Cytochrome P450 3A4 (Homo sapiens) (P08684 whole entry, looked up): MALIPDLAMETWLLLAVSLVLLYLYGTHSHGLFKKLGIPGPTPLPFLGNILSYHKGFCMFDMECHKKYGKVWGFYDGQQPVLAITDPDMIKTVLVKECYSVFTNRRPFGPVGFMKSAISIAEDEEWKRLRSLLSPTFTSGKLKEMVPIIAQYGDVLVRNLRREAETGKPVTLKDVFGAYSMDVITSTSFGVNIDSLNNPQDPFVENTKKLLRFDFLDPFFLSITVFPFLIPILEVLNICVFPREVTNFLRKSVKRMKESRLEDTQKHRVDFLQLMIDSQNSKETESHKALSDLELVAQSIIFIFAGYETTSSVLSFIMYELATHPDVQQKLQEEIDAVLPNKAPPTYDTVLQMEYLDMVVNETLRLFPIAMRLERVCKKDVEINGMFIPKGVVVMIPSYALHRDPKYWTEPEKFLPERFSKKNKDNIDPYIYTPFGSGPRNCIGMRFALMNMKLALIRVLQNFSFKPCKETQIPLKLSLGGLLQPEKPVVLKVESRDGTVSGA
Chain of Cytochrome P450 2D6 (Homo sapiens) (P10635 whole entry, looked up): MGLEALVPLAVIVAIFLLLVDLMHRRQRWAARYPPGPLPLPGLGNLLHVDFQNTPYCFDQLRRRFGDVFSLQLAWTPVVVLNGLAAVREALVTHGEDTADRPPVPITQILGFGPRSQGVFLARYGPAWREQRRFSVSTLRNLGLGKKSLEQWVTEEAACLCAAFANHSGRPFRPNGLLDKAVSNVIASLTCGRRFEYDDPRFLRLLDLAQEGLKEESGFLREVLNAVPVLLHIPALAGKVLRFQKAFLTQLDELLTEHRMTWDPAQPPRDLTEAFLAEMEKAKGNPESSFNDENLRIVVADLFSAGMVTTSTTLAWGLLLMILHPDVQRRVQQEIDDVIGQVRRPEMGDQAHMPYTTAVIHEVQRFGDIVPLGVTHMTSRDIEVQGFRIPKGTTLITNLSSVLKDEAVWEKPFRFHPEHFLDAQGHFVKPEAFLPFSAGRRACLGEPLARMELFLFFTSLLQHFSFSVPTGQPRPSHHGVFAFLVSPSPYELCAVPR
Chain of Cytochrome P450 2C9 (Homo sapiens) (P11712 whole entry, looked up): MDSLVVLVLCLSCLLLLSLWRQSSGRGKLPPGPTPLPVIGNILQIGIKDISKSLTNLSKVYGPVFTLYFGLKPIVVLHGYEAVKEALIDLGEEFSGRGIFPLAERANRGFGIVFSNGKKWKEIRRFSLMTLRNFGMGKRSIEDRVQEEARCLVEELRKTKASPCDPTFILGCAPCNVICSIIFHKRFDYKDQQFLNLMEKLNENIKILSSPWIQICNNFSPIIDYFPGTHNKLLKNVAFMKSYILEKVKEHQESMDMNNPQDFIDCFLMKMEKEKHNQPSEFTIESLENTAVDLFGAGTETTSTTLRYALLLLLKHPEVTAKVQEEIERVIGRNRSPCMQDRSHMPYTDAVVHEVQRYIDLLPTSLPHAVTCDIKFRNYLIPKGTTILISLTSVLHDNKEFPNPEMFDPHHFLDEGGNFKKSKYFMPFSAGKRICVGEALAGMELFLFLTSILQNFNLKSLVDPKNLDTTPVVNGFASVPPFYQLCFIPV

With `O=C(Nc1ccccc1-c1ccc(Cl)cc1)c1cccnc1Cl`, the Potency entry in test [1], in test [2] and in test [4] was “inactive” throughout. Also, in test [3], the Potency is 22.4 µM (active).

With `CC[C@@H]1[C@@H](C)O[C@@](O)([C@@H](C)[C@H](O)[C@H](C)[C@H]2OC(=O)C=CC=C[C@@H](C)[C@@H]([C@@H](C)[C@@H](O)[C@H](C)[C@@]3(O)C[C@H](O[C@H]4C[C@H](O)[C@H](O)[C@H](C)O4)[C@H](CC)[C@@H](C)O3)OC(=O)C=CC=C[C@@H]2C)C[C@H]1O[C@H]1C[C@H](O)[C@H](O)[C@H](C)O1`, the Potency entry in test [1] was “inactive”.

`CO/C=C(/C(=O)OC)c1ccccc1Oc1cc(Oc2ccccc2C#N)ncn1`: the Potency entry in test [1] and in test [2] was “inactive” throughout. Besides, the Potency was 39.9 µM (active) in test [3] and 3.66 µM (active) in test [4].

As for `CC=C(C)C(=O)N[C@@H](c1ccccc1)[C@@H](O)C(=O)O[C@H]1C[C@@]2(O)[C@@H](OC(=O)c3ccccc3)[C@@H]3[C@]4(OC(C)=O)CO[C@@H]4C[C@H](O)[C@@]3(C)C(=O)[C@H](OC(C)=O)C(=C1C)C2(C)C`, the Potency entry in [1] is “inactive”.

As to `COc1ccc(N(C(=O)Oc2c(C)cccc2C)c2ccnc(Nc3ccc(N4CCN(C)CC4)cc3)n2)c(OC)c1`, the Potency result in test [1], in test [5] and in test [6] was “inactive” throughout. Also, the Potency in [3] was 1.9 µM (active); in [4] it was 21.3 µM (active).

Turning to `COc1cc([C@@H]2c3cc4c(cc3[C@@H](O)C3COC(=O)C32)OCO4)cc(OC)c1O` (some centres undefined), the Potency result in [1] and in [5] was “inactive” each time. Besides, the Potency in test [7] is 1.71 µM (active); in [8], 0.541 µM (active).

As to `O=C(Oc1ccc([N+](=O)[O-])cc1)N1CCN(Cc2cccc(Oc3ccccc3)c2)CC1`, the Potency result in [1] was “inactive”. Moreover, the Potency is 2.68 µM (active) in test [3] and 19 µM (active) in test [4].

As for `C=CC(=O)NCNC(=O)C=C`, the Potency entry in test [1], in test [3] and in test [4] was “inactive” in each case.

Take `O=[N+]([O-])c1ccc([As](=O)(O)O)cc1`: the Potency entry in [1], in [3], in test [9], in test [4] and in test [5] was “inactive” each time. Further, in [6], the activity change, negative = inhibition amounted to 1.4%.

Turning to `Cc1c(C(=O)Nc2cccc(C(F)(F)F)c2)cc(-c2ccccc2)n1CCCN1CCOCC1`, the Potency entry in test [1] and in [5] was “inactive” in each case. In test [4], the Potency is 4.77 µM (active).

As to `CC(C)Oc1cccc(NC(=O)c2ccccc2C(F)(F)F)c1`, the Potency entry in test [1] is “inactive”. Moreover, the Potency in test [4] is 5.97 µM (active).

For the compound `O=C(NCC1CCOCC1)c1cnc(Nc2ccc(Cl)cc2Cl)nc1C(F)(F)F`, the Potency entry in [1], in test [3], in [9] and in test [5] was “inactive” each time. Besides, the activity change, negative = inhibition in test [6] was -4.18%.

With `CN(C)[C@@H]1C(=O)C(C(N)=O)=C(O)[C@@]2(O)C(=O)C3=C(O)c4c(O)cccc4[C@@](C)(O)[C@H]3[C@H](O)[C@@H]12`, the Potency result in test [1], in [4], in test [5] and in [6] was “inactive” each time. For the same compound, the activity change, negative = inhibition in test [6] is -8.27%.

Consider `CCCCCCCCCC(CC)c1ccc(S(=O)(=O)O)cc1` (centres undefined), for which the Potency result in test [1] is “inactive”. Besides, the Potency in test [3] is 26.7 µM (active); in [4], 7.74 µM (active).

For `CC(C)NC(C)Cc1ccc(I)cc1` (centres undefined), the Potency entry in test [1] and in [5] was “inactive” throughout.

Regarding `COc1nn(CSP(=S)(OC)OC)c(=O)s1`, the Potency result in [1] is “inactive”. Moreover, the values for the Potency in test [3] and in test [4] were 25.9 µM (active) and 5.17 µM (active), respectively.

`CCN1CCN(C(=O)Cc2ccc(Nc3ncc(F)c(Nc4ccc(C(=O)Nc5ccccc5Cl)cc4)n3)cc2)CC1`: the Potency entry in test [1] and in test [3] was “inactive” each time. In addition, the Potency in [4] is 1.9 µM (active); in test [5], 22.4 µM (active); in [6], 8.91 µM (active).

`O=S(=O)(c1ccc(Cl)cc1)c1ccc(Cl)cc1`: the Potency result in test [1] and in [2] was “inactive” throughout. Also, the Potency in test [4] is 27.8 µM (active).

As to `CC1=C(O)C(=O)C=C2C1=CC=C1[C@@]2(C)CC[C@@]2(C)[C@@H]3C[C@](C)(C(=O)O)CC[C@]3(C)CC[C@]12C`, the Potency entry in [1] is “inactive”. The Potency in [4] was 12 µM (active); in test [6], 14.1 µM (active).

As to `CCc1c(C(=O)C(N)=O)c2c(OCC(=O)O)cccc2n1Cc1ccccc1`, the Potency result in test [1], in test [3], in [4], in test [7] and in test [8] was “inactive” each time. The activity change, negative = inhibition in test [6] was -66.7%.

In the case of `O=C(Nc1ccncc1)C(=O)c1cn(Cc2ccc(Cl)cc2)c2ccccc12`, the Potency entry in test [1], in test [3] and in test [5] was “inactive” each time. Also, the Potency was 0.301 µM (active) in test [4], 0.961 µM (active) in test [7] and 0.961 µM (active) in [8]. Moreover, the activity change, negative = inhibition in test [6] is -75.6%.

For the compound `CCO/N=C(\CC)C1=C(O)CC(c2c(C)cc(C)cc2C)CC1=O` (centres undefined), the Potency result in test [1] and in test [2] was “inactive” in each case. For the same compound, the Potency in [4] is 4.48 µM (active).

In the case of `CCCCCCCCc1ccc(O)cc1`, the Potency entry in [1] is “inactive”. Also, the Potency was 31 µM (active) in test [3] and 30.1 µM (active) in test [4].

Take `O=C(N[C@@H](COc1ccc2[nH]c(=O)[nH]c2c1)c1ccccc1)c1cccn(Cc2ccc(F)c(F)c2)c1=O`: the Potency entry in [1] and in [5] was “inactive” in each case. The Potency in [3] is 4.25 µM (active); in test [4] it was 0.239 µM (active).

Consider `CC(C)(C)C(O)C(Oc1ccc(Cl)cc1)n1cncn1` (centres undefined), for which the Potency entry in test [1] and in [2] was “inactive” throughout. Also, in [4], the Potency is 21.2 µM (active).

As to `CCNC(=O)C[C@@H]1N=C(c2ccc(Cl)cc2)c2cc(OC)ccc2-n2c(C)nnc21`, the Potency entry in [1] and in test [5] was “inactive” each time.

With `CCCCOC(=O)c1ccccc1C(=O)OCc1ccccc1`, the Potency result in test [1] and in [2] was “inactive” in each case. The Potency in [4] was 8.2 µM (active).

Consider `Cc1[nH]nc2ccc(-c3cncc(OC[C@@H](N)Cc4c[nH]c5ccccc45)c3)cc12`, for which the Potency result in [1] is “inactive”. Further, the Potency is 3.79 µM (active) in [3] and 0.674 µM (active) in test [4]. In addition, the activity change, negative = inhibition in [6] was -97.4%.

Take `CCC(=O)O[C@@H]1C=C2CCC3C(CCC4(C)C3CC[C@@H]4OC(=O)CC)C2CC1` (some centres undefined): the Potency entry in [1], in [2] and in test [5] was “inactive” in each case. Also, the Potency in [4] was 19.5 µM (active).

For the compound `CCCCc1ccc(C(=O)O)nc1`, the Potency entry in test [1], in test [3], in [9] and in test [4] was “inactive” in each case.

With `CSCC[C@@H](NC(=O)[C@@H](Cc1ccccc1)NC(=O)CNC(=O)CNC(=O)[C@@H](N)Cc1ccc(O)cc1)C(=O)O`, the Potency result in test [1], in test [3], in test [4] and in test [5] was “inactive” in each case. The activity change, negative = inhibition in [6] was -0.623%.

On to `O=S(=O)(O)C(F)(F)C(F)(F)C(F)(F)C(F)(F)C(F)(F)C(F)(F)C(F)(F)C(F)(F)F`, for which the Potency result in test [1] and in test [3] was “inactive” in each case. Moreover, the Potency in test [4] is 0.564 µM (active).

Consider `O=c1[nH]c2ccc(Cl)cc2c(N[C@@H]2CN3CCC2CC3)c1-c1nc2ccccc2[nH]1`, for which, in test [1], the Potency entry is “inactive”. For the same compound, the Potency was 1.69 µM (active) and 2.39 µM (active) in test [3]; 10.7 µM (active) and 8.49 µM (active) in test [4].
